Measurements from the supplement of paper PMC11732987, “Enantioselective OTUD7B fragment discovery through chemoproteomics screening and high-throughput optimisation” (Communications Chemistry, 2025).

Key:
Assay in all cases: log2 ratio of Biotin-Ahx-Ub-VS probe labelling (compound/DMSO); higher = less target engagement, active = hit call of the paper (q ≤ 0.05, log2 ratio ≤ -1)
Settings in all cases: treatment time: 3 h
[1] = compound: CCC1N(CCc2sccc12)C(=O)CCl
Summary of the method: (§1)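 HEK293T lysate (495 µg per sample, in Tris/CHAPS/IGEPAL buffer with protease inhibitors) was exposed in triplicate to compound at 50 or 200 µM, or to DMSO, for 3 h, then to Biotin-Ahx-Ub-VS (0.5 µM final) for 1 h. The labelled DUBs were enriched on NeutrAvidin, digested with LysC and trypsin, and analysed by diaPASEF LC-MS/MS. Average base-two log ratios of compound over DMSO came from median-normalised label-free quantities by unpaired t-test. Only proteins with at least 2 unique peptides were used.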

[2] = compound: CN1c2ccccc2C(CS1(=O)=O)NC(=O)CCl
Summary of the method: as §1

[3] = compound: Cl.ClCC(=O)N1CCc2ncncc2C1
Summary of the method: as §1

[4] = compound: Cl.Cn1ncc2C(CCCc12)NC(=O)CCl
Summary of the method: as §1

[5] = compound: ClCC(=O)NC1CCOc2ccccc12
Summary of the method: as §1

[6] = compound: ClCC(=O)NC1CCCc2ccccc12
Summary of the method: (§2)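 HEK293T lysate (495 µg per sample, in Tris/CHAPS/IGEPAL buffer with protease inhibitors) was treated in triplicate with compound over a concentration series or DMSO for 3 h, then with Biotin-Ahx-Ub-VS (0.5 µM final) for 1 h. Labelled DUBs were NeutrAvidin-enriched, digested with LysC and trypsin, and run by diaPASEF LC-MS/MS. Spectronaut label-free protein quantities were global-median-normalised. Values are average log2 ratios compound/DMSO from an unpaired t-test, using proteins with ≥2 unique peptides.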

[7] = compound: ClCC(=O)N[C@@H]1CCCc2ccccc12
Summary of the method: as §2

[8] = compound: ClCC(=O)N[C@H]1CCCc2ccccc12
Summary of the method: as §2

[9] = compound: CCC1N(CCc2cc(OC)c(Cl)cc12)C(=O)CCl
Summary of the method: as §1

[10] = compound: CCCC1N(CCc2cc(OC)c(OC)cc12)C(=O)CCl
Summary of the method: as §1

[11] = compound: CN(Cc1cccc(Br)c1)C(=O)CCl
Summary of the method: as §1

[12] = compound: CN(Cc1ccccc1)C(=O)CCl
Summary of the method: as §1

[13] = compound: COc1ccc(CN(C)C(=O)CCl)cc1
Summary of the method: as §1

[14] = compound: COc1cccc(CN(CCCc2ccccc2)C(=O)CCl)c1
Summary of the method: as §1

[15] = compound: ClCC(=O)N1CCc2cc(Cl)c(Cl)cc2C1
Summary of the method: as §1

[16] = compound: ClCC(=O)N1CCc2nc(ncc2C1)-c1ccccc1
Summary of the method: as §1

[17] = compound: ClCC(=O)N1CCc2nocc2C1
Summary of the method: as §1

[18] = compound: ClCC(=O)N1CCc2scc(Br)c2C1
Summary of the method: as §1

[19] = compound: ClCC(=O)NC(C1CCCC1)c1cccs1
Summary of the method: as §1

Measured: log2 ratio of Biotin-Ahx-Ub-VS probe labelling

USP24 (UniProt Q9UPU5)
Chain of UniProt Q9UPU5 (Q9UPU5 whole entry): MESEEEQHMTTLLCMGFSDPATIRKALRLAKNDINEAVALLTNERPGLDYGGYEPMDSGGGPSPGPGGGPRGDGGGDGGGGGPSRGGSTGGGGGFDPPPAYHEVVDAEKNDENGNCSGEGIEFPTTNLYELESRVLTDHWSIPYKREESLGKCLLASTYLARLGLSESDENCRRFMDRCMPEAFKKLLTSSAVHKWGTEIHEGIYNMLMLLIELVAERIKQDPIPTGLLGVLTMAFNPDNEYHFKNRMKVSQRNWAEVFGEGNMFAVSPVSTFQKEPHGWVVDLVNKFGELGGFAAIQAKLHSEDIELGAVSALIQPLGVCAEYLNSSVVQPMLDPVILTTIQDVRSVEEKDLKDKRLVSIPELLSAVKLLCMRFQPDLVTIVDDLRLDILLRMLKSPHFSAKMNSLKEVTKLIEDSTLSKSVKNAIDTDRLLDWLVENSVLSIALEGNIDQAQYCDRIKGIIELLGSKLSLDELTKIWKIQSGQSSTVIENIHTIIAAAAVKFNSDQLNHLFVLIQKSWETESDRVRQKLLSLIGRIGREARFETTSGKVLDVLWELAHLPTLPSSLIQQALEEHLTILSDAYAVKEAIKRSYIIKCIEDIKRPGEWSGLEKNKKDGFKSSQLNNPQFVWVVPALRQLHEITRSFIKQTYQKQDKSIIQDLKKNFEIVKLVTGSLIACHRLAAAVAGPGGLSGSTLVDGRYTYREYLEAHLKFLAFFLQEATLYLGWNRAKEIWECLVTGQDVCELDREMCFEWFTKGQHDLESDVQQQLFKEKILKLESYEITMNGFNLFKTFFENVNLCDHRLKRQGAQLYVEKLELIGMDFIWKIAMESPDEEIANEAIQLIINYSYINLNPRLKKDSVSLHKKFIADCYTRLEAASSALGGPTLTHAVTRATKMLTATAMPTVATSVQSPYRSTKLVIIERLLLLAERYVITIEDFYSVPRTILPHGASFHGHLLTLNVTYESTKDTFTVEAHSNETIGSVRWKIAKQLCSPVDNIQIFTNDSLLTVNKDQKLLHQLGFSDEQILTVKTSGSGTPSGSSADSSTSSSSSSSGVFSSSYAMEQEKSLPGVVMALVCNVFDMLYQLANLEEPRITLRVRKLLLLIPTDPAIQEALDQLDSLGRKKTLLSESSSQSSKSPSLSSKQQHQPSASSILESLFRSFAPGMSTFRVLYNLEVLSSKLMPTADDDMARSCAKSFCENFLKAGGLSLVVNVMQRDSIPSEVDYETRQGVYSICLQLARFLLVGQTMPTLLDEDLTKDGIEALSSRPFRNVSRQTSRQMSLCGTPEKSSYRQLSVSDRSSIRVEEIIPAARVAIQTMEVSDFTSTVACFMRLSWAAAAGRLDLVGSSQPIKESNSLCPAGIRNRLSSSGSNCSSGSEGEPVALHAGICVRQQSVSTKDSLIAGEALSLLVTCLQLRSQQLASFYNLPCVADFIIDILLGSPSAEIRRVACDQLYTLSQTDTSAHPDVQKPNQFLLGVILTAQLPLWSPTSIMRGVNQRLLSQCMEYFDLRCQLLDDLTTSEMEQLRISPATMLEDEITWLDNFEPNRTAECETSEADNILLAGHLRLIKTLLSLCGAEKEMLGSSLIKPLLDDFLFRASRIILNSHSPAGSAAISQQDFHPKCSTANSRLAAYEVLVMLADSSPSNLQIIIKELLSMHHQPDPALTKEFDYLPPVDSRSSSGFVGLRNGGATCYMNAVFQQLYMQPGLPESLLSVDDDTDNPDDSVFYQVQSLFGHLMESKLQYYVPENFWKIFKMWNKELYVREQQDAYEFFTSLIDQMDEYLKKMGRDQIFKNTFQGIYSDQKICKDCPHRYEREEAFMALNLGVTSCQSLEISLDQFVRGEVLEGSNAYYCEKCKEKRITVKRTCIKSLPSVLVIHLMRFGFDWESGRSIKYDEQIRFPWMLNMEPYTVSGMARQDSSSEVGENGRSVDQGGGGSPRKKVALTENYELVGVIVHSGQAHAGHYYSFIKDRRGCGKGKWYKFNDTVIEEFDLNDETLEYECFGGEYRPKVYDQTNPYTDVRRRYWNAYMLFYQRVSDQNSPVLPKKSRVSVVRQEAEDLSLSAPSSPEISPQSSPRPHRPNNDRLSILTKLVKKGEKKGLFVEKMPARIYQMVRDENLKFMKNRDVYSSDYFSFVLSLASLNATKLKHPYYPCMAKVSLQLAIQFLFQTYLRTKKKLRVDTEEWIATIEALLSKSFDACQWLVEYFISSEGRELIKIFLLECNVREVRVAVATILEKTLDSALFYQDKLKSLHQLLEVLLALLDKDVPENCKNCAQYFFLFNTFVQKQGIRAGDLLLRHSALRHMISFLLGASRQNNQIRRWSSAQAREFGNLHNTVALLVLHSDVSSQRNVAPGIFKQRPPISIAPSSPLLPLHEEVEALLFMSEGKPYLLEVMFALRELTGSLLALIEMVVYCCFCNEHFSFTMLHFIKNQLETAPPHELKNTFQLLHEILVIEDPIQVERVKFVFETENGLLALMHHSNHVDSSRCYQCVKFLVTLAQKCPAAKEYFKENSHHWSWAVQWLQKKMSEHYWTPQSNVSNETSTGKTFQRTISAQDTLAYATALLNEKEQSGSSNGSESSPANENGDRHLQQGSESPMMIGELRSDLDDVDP
active: [1]; compound concentration: 200uM -1.29 | [9]; compound concentration: 200uM -1.37 | [10]; compound concentration: 200uM -1.41 | [11]; compound concentration: 200uM -1.48 | [14]; compound concentration: 200uM -1.68 | [15]; compound concentration: 200uM -2.35 | [16]; compound concentration: 200uM -1.41 | [18]; compound concentration: 50uM -1.1 | [18]; compound concentration: 200uM -2.46
inactive: [1]; compound concentration: 50uM -0.392 | [2]; compound concentration: 50uM -0.121 | [2]; compound concentration: 200uM -0.347 | [3]; compound concentration: 50uM 0.151 | [3]; compound concentration: 200uM -0.708 | [4]; compound concentration: 50uM 0.209 | [4]; compound concentration: 200uM -0.13 | [5]; compound concentration: 50uM 0.141 | [5]; compound concentration: 200uM -0.46 | [6]; compound concentration: 0.78uM -0.028 | [6]; compound concentration: 1.56uM 0.0284 | [6]; compound concentration: 3.13uM -0.0886 | [6]; compound concentration: 6.25uM -0.0483 | [6]; compound concentration: 12.5uM -0.117 | [6]; compound concentration: 25uM -0.177 | [6]; compound concentration: 50uM -0.175 | [6]; compound concentration: 100uM -0.0863 | [6]; compound concentration: 200uM -0.2 | [7]; compound concentration: 0.78uM -0.148 | [7]; compound concentration: 1.56uM -0.0805 | [7]; compound concentration: 3.13uM -0.0521 | [7]; compound concentration: 6.25uM -0.105 | [7]; compound concentration: 12.5uM -0.0644 | [7]; compound concentration: 25uM -0.126 | [7]; compound concentration: 50uM -0.193 | [7]; compound concentration: 100uM -0.134 | [7]; compound concentration: 200uM -0.343 | [8]; compound concentration: 0.78uM -0.009 | [8]; compound concentration: 1.56uM -0.013 | [8]; compound concentration: 3.13uM -0.0452 | [8]; compound concentration: 6.25uM -0.0162 | [8]; compound concentration: 12.5uM -0.088 | [8]; compound concentration: 25uM -0.093 | [8]; compound concentration: 50uM -0.0741 | [8]; compound concentration: 100uM -0.151 | [8]; compound concentration: 200uM -0.346 | [9]; compound concentration: 50uM -0.366 | [10]; compound concentration: 50uM -0.409 | [11]; compound concentration: 50uM -0.487 | [12]; compound concentration: 50uM -0.374 | [12]; compound concentration: 200uM -0.994 | [13]; compound concentration: 50uM -0.209 | [13]; compound concentration: 200uM -0.569 | [14]; compound concentration: 50uM -0.878 | [15]; compound concentration: 50uM -0.754 | [16]; compound concentration: 50uM -0.355 | [17]; compound concentration: 50uM -0.201 | [17]; compound concentration: 200uM -0.568 | [19]; compound concentration: 50uM -0.0604 | [19]; compound concentration: 200uM -0.635

USP36 (UniProt Q9P275)
Chain of UniProt Q9P275 (Q9P275 whole entry): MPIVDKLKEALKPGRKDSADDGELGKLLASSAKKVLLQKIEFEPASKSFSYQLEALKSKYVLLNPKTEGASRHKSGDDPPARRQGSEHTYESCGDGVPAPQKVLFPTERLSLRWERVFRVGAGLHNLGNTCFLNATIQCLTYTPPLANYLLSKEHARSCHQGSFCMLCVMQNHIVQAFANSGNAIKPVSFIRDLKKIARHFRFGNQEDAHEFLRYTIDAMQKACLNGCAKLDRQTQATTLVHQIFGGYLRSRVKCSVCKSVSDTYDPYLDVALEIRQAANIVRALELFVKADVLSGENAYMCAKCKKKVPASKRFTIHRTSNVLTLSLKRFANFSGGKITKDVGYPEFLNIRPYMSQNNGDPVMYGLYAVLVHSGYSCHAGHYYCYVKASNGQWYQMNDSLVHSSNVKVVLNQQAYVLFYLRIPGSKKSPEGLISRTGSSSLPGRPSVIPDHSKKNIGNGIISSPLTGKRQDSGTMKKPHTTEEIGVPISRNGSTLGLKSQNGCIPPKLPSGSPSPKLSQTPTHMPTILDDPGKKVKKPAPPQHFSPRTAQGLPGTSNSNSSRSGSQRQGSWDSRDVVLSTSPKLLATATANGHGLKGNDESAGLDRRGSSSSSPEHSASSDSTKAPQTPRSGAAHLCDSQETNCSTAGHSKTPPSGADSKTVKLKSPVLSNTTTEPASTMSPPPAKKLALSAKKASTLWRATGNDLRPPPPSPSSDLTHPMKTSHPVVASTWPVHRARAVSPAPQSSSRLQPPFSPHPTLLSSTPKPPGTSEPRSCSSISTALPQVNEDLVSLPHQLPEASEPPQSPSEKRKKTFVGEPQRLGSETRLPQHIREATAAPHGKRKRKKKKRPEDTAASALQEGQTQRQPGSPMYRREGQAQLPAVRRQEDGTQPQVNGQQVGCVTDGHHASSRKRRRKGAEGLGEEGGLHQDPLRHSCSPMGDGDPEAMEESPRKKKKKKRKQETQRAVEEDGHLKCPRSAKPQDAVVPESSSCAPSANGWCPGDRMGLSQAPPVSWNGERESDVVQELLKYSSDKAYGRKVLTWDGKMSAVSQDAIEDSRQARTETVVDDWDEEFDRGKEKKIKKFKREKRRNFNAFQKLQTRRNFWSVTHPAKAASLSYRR
inactive: [1]; compound concentration: 50uM 0.0835 | [1]; compound concentration: 200uM 0.229 | [2]; compound concentration: 50uM -0.127 | [2]; compound concentration: 200uM -0.0119 | [3]; compound concentration: 50uM -0.031 | [3]; compound concentration: 200uM -0.0419 | [4]; compound concentration: 50uM -0.145 | [4]; compound concentration: 200uM 0.158 | [5]; compound concentration: 50uM -0.121 | [5]; compound concentration: 200uM 0.283 | [6]; compound concentration: 0.78uM 0.0108 | [6]; compound concentration: 1.56uM -0.0128 | [6]; compound concentration: 3.13uM -0.0405 | [6]; compound concentration: 6.25uM -0.0421 | [6]; compound concentration: 12.5uM -0.0282 | [6]; compound concentration: 25uM -0.0131 | [6]; compound concentration: 50uM -0.0217 | [6]; compound concentration: 100uM -0.0954 | [6]; compound concentration: 200uM -0.112 | [7]; compound concentration: 0.78uM 0.107 | [7]; compound concentration: 1.56uM -0.0192 | [7]; compound concentration: 3.13uM 0.083 | [7]; compound concentration: 6.25uM 0.157 | [7]; compound concentration: 12.5uM 0.0169 | [7]; compound concentration: 25uM 0.092 | [7]; compound concentration: 50uM -0.0214 | [7]; compound concentration: 100uM 0.019 | [7]; compound concentration: 200uM -0.0674 | [8]; compound concentration: 0.78uM -0.0951 | [8]; compound concentration: 1.56uM 0.0305 | [8]; compound concentration: 3.13uM 0.102 | [8]; compound concentration: 6.25uM -0.0246 | [8]; compound concentration: 12.5uM -0.0557 | [8]; compound concentration: 25uM -0.0153 | [8]; compound concentration: 50uM -0.0239 | [8]; compound concentration: 100uM -0.0145 | [8]; compound concentration: 200uM 0.0455 | [9]; compound concentration: 50uM -0.334 | [9]; compound concentration: 200uM -0.141 | [10]; compound concentration: 50uM -0.272 | [10]; compound concentration: 200uM -0.0152 | [11]; compound concentration: 50uM -0.113 | [11]; compound concentration: 200uM -0.219 | [12]; compound concentration: 50uM -0.167 | [12]; compound concentration: 200uM -0.139 | [13]; compound concentration: 50uM -0.166 | [13]; compound concentration: 200uM -0.1 | [14]; compound concentration: 50uM -0.116 | [14]; compound concentration: 200uM -0.158 | [15]; compound concentration: 50uM -0.152 | [15]; compound concentration: 200uM 0.149 | [16]; compound concentration: 50uM -0.0391 | [16]; compound concentration: 200uM -0.252 | [17]; compound concentration: 50uM -0.06 | [17]; compound concentration: 200uM -0.0333 | [18]; compound concentration: 50uM 0.0162 | [18]; compound concentration: 200uM 0.122 | [19]; compound concentration: 50uM -0.296 | [19]; compound concentration: 200uM -0.0298
